According to PubChem BioAssay (NCATS):
Records with an inconclusive call do not appear. Active and inactive are the calls of the source. The call rests on the fitted dose curve; in most records, active means well fitted inhibition curve with a large enough effect; inconclusive means small, poorly fitted or top-dose-only effect; inactive means no such curve, though single readings can be large or run the other way. Peptide text beside a SMILES is read from it. * marks the point of attachment. Cbz = O=C(OCc1ccccc1)*; CH2F = FC*

Target: Retinaldehyde dehydrogenase 3 (Homo sapiens) (UniProt P47895)
Assay: qHTS for Inhibitors of the Aldehyde Dehydrogenase Family (ALDH1A3) Primary screen (AID 2061315);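 on activity change, negative = inhibition: plate controls were DMSO vehicle for no effect and reference inhibitor for full effect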
Conditions: ALDH inhibition qHTS; series mostly up to 56 µM; activity change, negative = inhibition: at the top concentration
Potency means the concentration at half of the fitted maximal effect.

Row | SMILES | activity change, negative = inhibition | Potency
1 | C=C1CC2C(C)(CCC(=O)O)C(C(C)(C)O)CCC2(C)C2(C(=O)OC)C(=O)C(C)(O)C(=O)C12C (stereo not given) | -6.83% [at 28 µM] (inactive) | 
2 | C=C1CC[C@@H]2[C@](C)(CO)[C@H](O)CC[C@@]2(C)[C@@H]1C/C=C1/C(=O)OCC1OC(=O)/C(=C/CO)C(O)C[C@@H]1C(=C)CC[C@@H]2[C@](C)(CO)[C@H](O)CC[C@]21C (stereo not given in full) | -7.37% [at 16.9 µM] (inactive) | 
3 | CCN(CC)CCCCCCNc1cc(OC)cc2c(C)ccnc12 |  | 2.51 µM (active)
4 | CC1(C)C[C@H]2C3=CCC4[C@@]5(C)CC[C@H](O[C@H]6O[C@H](C(=O)O)[C@@H](O)[C@H](O)[C@H]6O[C@H]6O[C@H](CO)[C@@H](O)[C@H](O)[C@H]6O[C@@H]6O[C@H](CO)[C@@H](O)[C@H](O)[C@H]6O)[C@](C)(CO)C5CC[C@@]4(C)[C@]3(C)CC[C@@]2(C)[C@H](O[C@@H]2OC[C@H](O)[C@H](OC3O[C@H](CO)[C@@H](O)[C@H](O)[C@H]3O)[C@H]2O)[C@@H]1O (stereo not given in full) | 14.7% [at 11.2 µM] (inactive) | 
5 | CC1(C)CC[C@]2(C(=O)O[C@@H]3O[C@H](CO)[C@@H](O)[C@H](O)[C@H]3O)CC[C@]3(C)C(=CCC4[C@@]5(C)CC[C@H](O[C@H]6O[C@H](CO)[C@@H](O)[C@H](O[C@@H]7O[C@H](CO)[C@@H](O)[C@H](O)[C@H]7O)[C@H]6O)C(C)(C)C5CC[C@]43C)[C@@H]2C1 (stereo not given in full) | 4.07% [at 16.9 µM] (inactive) | 
6 | C=C1C(O)C[C@@H]2C(C(=O)O)=CO[C@@H](O[C@@H]3O[C@H](CO)[C@@H](O)[C@H](O)[C@H]3OC(=O)c3ccc(O)cc3)[C@H]12 (stereo not given in full) | -1.79% [at 28 µM] (inactive) | 
7 | C/C1=C\CCC2=C[C@@H](OC2=O)c2c(C)coc2C1 | 3.56% (inactive) | 
8 | C=CC1C(O[C@@H]2O[C@H](CO)[C@@H](O)[C@H](O)[C@H]2O)OC=C(C(=O)OC)C1Cc1nccc2c1[nH]c1ccccc12 (stereo not given in full) | -24.4% [at 28 µM] (inactive) | 
9 | N#C[C@@H]1CCCN1C(=O)CNC12CC3CC(CC(O)(C3)C1)C2 | 14.7% (inactive) | 
10 | Cc1occc(=O)c1O[C@@H]1O[C@H](CO)[C@@H](O)[C@H](O)[C@H]1O | -13.6% (inactive) | 
11 | CC(=O)O[C@@H]1[C@H](O[C@@H]2O[C@@H](CO)[C@H](O)[C@H]2O)[C@@H](O[C@@H]2O[C@@H](C)[C@H](O[C@@H]3OC[C@@H](O)[C@H](O)[C@H]3O)[C@@H](O)[C@H]2O)[C@H](OC(=O)[C@]23CCC(C)(C)C[C@H]2C2=CCC4[C@@]5(C)CC[C@H](O[C@@H]6O[C@H](C(=O)O)[C@@H](O)[C@H](O)[C@H]6O[C@@H]6O[C@H](CO)[C@H](O)[C@H](O)[C@H]6O)[C@@](C)(C=O)C5CC[C@@]4(C)[C@]2(C)C[C@H]3O)O[C@@H]1C (stereo not given in full) | -1.8% [at 11.2 µM] (inactive) | 
12 | CC1=CC(=O)C(=C(C)C)CC2C1CCC2(C)O (stereo not given) | 6.47% (inactive) | 
13 | COc1cc2oc(-c3ccc(O)cc3O)cc2c(OC)c1CC=C(C)C | -10.9% (inactive) | 
14 | OC[C@H]1O[C@@H](Oc2ccc3c(c2)OC[C@H]2c4cc5c(cc4O[C@@H]32)OCO5)[C@H](O)[C@@H](O)[C@@H]1O | -9.14% [at 28 µM] (inactive) | 
15 | COC1=CC(=O)O/C1=C(/OC)[C@@H]1O[C@H]1c1ccccc1 | -15% (inactive) | 
16 | C/C1=C\C[C@]2(C)C(=O)C(O)=C([C@H](C)CO)[C@H]2C/C=C(\C)[C@@H](O)CC/C(C)=C/CC1 | -6.59% (inactive) | 
17 | C=C1C(=O)O[C@@H]2C[C@@H](C)[C@]34C[C@]5(C(=O)O[C@H]6CC(C)=C([C@H](C)CCCO)[C@H](OC(=O)C(C)CC)[C@H]65)[C@@H](C(C)=C3C[C@@H]12)[C@H]4OC(C)=O (stereo not given in full) | 2.01% [at 16.9 µM] (inactive) | 
18 | CC1OC(O[C@H]2CC[C@@]3(C)C(CC[C@]4(C)C3CC=C3C5CC(C)(C)CC[C@]5(C(=O)OC5OC(CO)C(OC6OCC(OC7OCC(O)C(O)C7O)C(O)C6O)C(O)C5O)CC[C@]34C)C2(C)C)C(O)C(O)C1OC1OC(CO)C(O)C(OC2OC(CO)C(O)C(O)C2O)C1O (stereo not given in full) | 8.31% [at 11.2 µM] (inactive) | 
19 | COC(=O)[C@H](Cc1cccc(C(=N)N)c1)[C@@H](C)NC(=O)c1ccc(-c2cc[n+]([O-])cc2)cc1 | 4.7% (inactive) | 
20 | C=C1[C@@H]2CC[C@@]3(C)[C@H](c4ccoc4)OC(=O)C[C@]13O[C@H]1CC(=O)C(C)(C)[C@H](C(O)C(=O)OC)[C@]12C (stereo not given in full) | 17.1% [at 28 µM] (inactive) | 

Row | SMILES | activity change, negative = inhibition | Potency
21 | O=C(O)c1ccc(OC2OC(CO)C(O)C(O)C2O)cc1 (stereo not given) | -0.0785% (inactive) | 
22 | CC1OC(OC2C(C)OC(OC3C(O)C(CO)OC(O[C@H]4CC[C@@]5(C)C(CC[C@]6(C)C5CC=C5C7[C@@H](C)[C@H](C)CC[C@]7(C(=O)O)CC[C@]56C(=O)O)C4(C)C)C3O)C(O)C2O)C(O)C(O)C1O (stereo not given in full) | 3.81% [at 16.9 µM] (inactive) | 
23 | O=[N+]([O-])c1ccc(Oc2ccc3c(c2)CCC(c2ccccc2)O3)nc1 (stereo not given) | 4.22% (inactive) | 
24 | CC(C)(C)NCCCNC(=O)c1cccc(Br)c1 | -8.62% (inactive) | 
25 | CC(=O)CCC1=C(C)C(O[C@@H]2O[C@H](CO)[C@@H](O)[C@H](O)[C@H]2O)C(O)CC1(C)C (stereo not given in full) | -11% (inactive) | 
26 | COc1cc(NS(=O)(=O)c2ccc(N)cc2)nc(C)n1 | -0.165% (inactive) | 
27 | COC(=O)[C@H](OC(C)=O)[C@H]1C(C)(C)C(=O)[C@H]2CC3=C4CC(=O)O[C@@H](c5ccoc5)[C@]4(C)CCC3[C@@]1(C)C2=O (stereo not given in full) | 0.61% [at 28 µM] (inactive) | 
28 | C1=Cc2ccccc2C(=C2CCN(CCCCc3nn[nH]n3)CC2)c2ccccc21 | 25.4% (inactive) | 
29 | CCC(C)C(=O)O[C@H]1[C@@H](OC(=O)c2ccoc2)C[C@](C)(O)[C@]23OC(C)(C)[C@H](C[C@H](OC(=O)c4ccoc4)[C@]12COC(C)=O)[C@H]3OC(C)=O (stereo not given in full) | 2.7% [at 16.9 µM] (inactive) | 
30 | CC1CCC2C(C)(C)[C@@H](O)CC[C@]2(C)C12Cc1c(O)cc3c(c1O2)CN(C(CCC(=O)O)C(=O)O)C3=O (stereo not given in full) | 11.7% [at 28 µM] (inactive) | 
31 | CC1CCC2(NC1)OC1C(=O)C3C4CCC5CC(O[C@@H]6O[C@H](CO)[C@@H](O)[C@H](O)[C@H]6O[C@@H]6O[C@@H](C)[C@H](O)[C@@H](O)[C@H]6O)CCC5(C)C4CCC3(C)C1C2C (stereo not given in full) | 4.95% [at 16.9 µM] (inactive) | 
32 | COC(=O)C1=COC(OC2OC(CO)C(O)C(O)C2O)C2C1C=CC2(O)CO (stereo not given) | -15.5% [at 28 µM] (inactive) | 
33 | CC1=CC(=O)CC(C)(C)C1CCC(C)O[C@@H]1O[C@H](CO[C@@H]2OC[C@@H](O)[C@H](O)[C@H]2O)[C@@H](O)[C@H](O)[C@H]1O (stereo not given in full) | 6.91% [at 28 µM] (inactive) | 
34 | CN(C)CCCn1cc(C2=C(c3c[nH]c4ccccc34)C(=O)NC2=O)c2ccccc21 | -1.37% (inactive) | 
35 | OCC1OC(Oc2cc(O)cc(/C=C/c3ccc(O)cc3)c2)C(O)C(O)C1O (stereo not given) |  | 3.55 µM (active)
36 | CC1CCCC(O)CCC/C=C/c2cc(OS(=O)(=O)O)cc(O)c2C(=O)O1 (stereo not given) | 17.2% (inactive) | 
37 | COC(=O)CC[C@H](NC(=O)[C@H](CC(C)C)NC(=O)OCc1ccccc1)C(=O)N[C@@H](Cc1cnc[nH]1)C(=O)N[C@@H](CC(=O)OC)C(=O)CF (Cbz-LE(OMe)HD(OMe)-CH2F) | -9.94% [at 11.2 µM] (inactive) | 
38 | CC1(C)O[C@H]2CC(=O)OC[C@]23[C@H]2CC[C@@]4(C)[C@H](c5ccoc5)OC(=O)[C@H]5O[C@]54[C@]2(C)C(=O)C[C@@H]13 | 18.3% [at 28 µM] (inactive) | 
39 | Nc1c(NC/C=C\COc2cc(CN3CCCCC3)ccn2)c(=O)c1=O | 6.37% (inactive) | 
40 | CC(C)CC(=O)OC[C@@]1(O)C[C@@]23CC[C@H]4[C@@](C)(CCC[C@@]4(C)C(=O)O)[C@@H]2CC[C@@H]1C3 | 17.7% [at 28 µM] (inactive) | 
